Inconclusive results are not listed. Calls of active or inactive are those of the source. Calls come from the whole dose curve; as a rule, active = well fitted cell-killing curve with a large enough effect; inconclusive = small, poorly fitted or top-dose-only effect, or effect the other way; inactive = flat fitted curve, though single readings scatter.

A short description of the assay: MultiTox-Fluor Cytotoxicity Assay - LYMP1-001 - Dead Cells (AID 946).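 Note: cells exposed to compound for 16 h; 0% = DMSO and 100% = tetraoctylammonium bromide.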 The note with it: LYMP1-001 lymphoblastoid cells, dead-cell protease fluorescence; series mostly up to 92.2 µM; cytotoxicity (dead cells): at the top concentration. The text has this: NIH Chemical Genomics Center [NCGC]
NIH Molecular Libraries Screening Centers Network [MLSCN]
National Institutes of Environmental Health Sciences [NIEHS]
National Toxicology Program [NTP]
We have developed a 1536-well cell-based assay for quantitative high throughput screening (qHTS) against a number of cell lines to determine in vitro cytotoxicity of small molecules. This particular assay uses a human lymphoblastoid cell line (LYMP1-001) purchased from Coriell Institute for Medical Research.
NCGC Assay Protocol Summary:
The MultiTox-Fluor Cytotoxicity Assay (Promega) is a homogeneous method to simultaneously measure the relative number of live and dead cells in culture by detecting changes in cell membrane integrity. There are two fluorogenic peptide substrates in the assay reagent. Viable cells are determined when the cell-permeant substrate (GF-AFC) enters the cell and is cleaved by protease from live cells resulting in liberated fluorophore. This live-cell protease activity restricted to viable cells is proportional to cell number. The dead cells are determined by using fluorogenic cell-impermeant peptide substrate (bis-AAF-R110) which cleaved by dead cell proteases leaking from damaged cell membrane.
Using the MultiTox-Fluor Cytotoxicity Assay, the relative number of dead cells was measured in the lymphoblastoid cell line with complete culture medium following compound treatment for 16 hours. The assay was performed in opaque black Kalypsys 1536-well plates. In the screen, tetraoctylammonium bromide was used as positive control. Library compounds were measured for their ability to cause acute toxicity in the cell line, as reflected by an increase in dead cell protease activity, in a concentration-dependent manner. Data were normalized to the controls for basal activity (DMSO only) and 100% stimulation (15 uM tetraoctylammonium bromide). AC50 values were determined from concentration-response data modeled with the standard Hill equation.
qHTS protocol for MultiTox-Fluor Cytotoxicity assay
[Step] [Parameter] [Value] [Description]
1. Reagent; 5 uL; 2500 lymphoblastoid cells/well
2. Time; 5 hr; 37 C incubation
4. Controls; 23 nL; Tetraoctylammonium bromide 6.4pM to 92 uM
5. Time; 16 hr; 37 C incubation
6. Reagent; 5 uL; MuliTox-Fluor Assay reagent
7. Time; 60 min; Room Temperature
8. Detection; dead-cell fluorescence (Ex/Em=485/520); EnVision plate reader
Keywords: cytotoxicity, lymphoblastoid cell line, fluorescence, NTPHTS, NTPHTS_NCGC, NIEHS, EPA, DSSTox, MLSMR, MLSCN, NIH Roadmap, qHTS, NCGC
With `C1CCCC1`, the “cytotoxicity (dead cells)” value is -3.41% (inactive).
The result for `O=CNc1ccccc1` reads -8.25% (inactive); that for `CCCC(C)CO` (stereo not given), -3.4% (inactive); that for `BrC(Br)C(Br)Br`, -15.6% (inactive).
`CCC(=O)/C=C/C1C(C)=CCCC1(C)C` (stereo not given): the “cytotoxicity (dead cells)” value is -15.5% (inactive).
Regarding `O=P(O)(OCc1ccccc1)OCc1ccccc1`, the “cytotoxicity (dead cells)” value is 1.25% (inactive).
For the compound `C=C(C)C(=O)OCCCCCCCCCC`, the “cytotoxicity (dead cells)” value was -33.2% (inactive).
In the case of `CCCOCC(C)OCC(C)O` (stereo not given), the “cytotoxicity (dead cells)” value is 3.06% (inactive).
The result for `Cc1cccc(C)c1O` reads 6.26% (inactive); that for `O=C(O)c1ccc(Cl)c(Cl)c1`, -6.04% (inactive); that for `CC(=O)c1ccccc1[N+](=O)[O-]`, -0.0002% (inactive).
For the compound `C=Cc1ccccn1`, the “cytotoxicity (dead cells)” value is 7.32% (inactive).
The result for `CC(C)(C)c1ccc(OCC2CO2)cc1` (stereo not given) reads 16.9% (inactive).
As to `ClC/C=C/CCl`, the “cytotoxicity (dead cells)” value was 1.2% (inactive).
The result for `c1ccc2c(c1)Oc1ccccc1S2` reads 2.88% (inactive); that for `CCC(C)(C)OC`, 6.45% (inactive); that for `Clc1cc(Cl)cc(Cl)c1`, -13.6% (inactive).
`Cc1ccco1`: the “cytotoxicity (dead cells)” value was -1.43% (inactive).
On to `Nc1c(Cl)cc(Cl)cc1Cl`, for which the “cytotoxicity (dead cells)” value was 9.51% (inactive).
Regarding `CCOc1cc(OCC)c(C(C)=O)cc1OCC`, the “cytotoxicity (dead cells)” value was -1.2% (inactive).
In the case of `O=C(O)c1c(Cl)cccc1Cl`, the “cytotoxicity (dead cells)” value was -0.707% (inactive).
The result for `O=C(Cl)c1cccc([N+](=O)[O-])c1` reads 0.0192% (inactive); that for `C1CCOC1`, -17.2% (inactive); that for `CCCCCCCCN`, 8.42% (inactive).
Next, `CCOC(C)(C)C`: -10.3% (inactive); `CC/C=C/C#N`: 2.92% (inactive).
Take `CC=O`: the “cytotoxicity (dead cells)” value is -15.3% (inactive).
The result for `C=CCOC(=O)CCCCCCCC` reads 5.04% (inactive).
The result for `Nc1cccc2c(=O)[nH][nH]c(=O)c12` reads 3.99% (inactive).
`CNC(=O)c1ccccc1`: the “cytotoxicity (dead cells)” value is -8.18% (inactive).
The result for `Cc1ccc(C)c(N)c1` reads -10.6% (inactive).
Next, `O=Nc1ccc(NO)cc1`: -0.647% (inactive); `CCCCOCCOCCOCCCC`: -12.2% (inactive); `Cc1cc(C(=O)O)ccc1[N+](=O)[O-]`: -10.8% (inactive).
On to `NC(=O)NC(N)=O`, for which the “cytotoxicity (dead cells)” value was -22.3% (inactive).
The result for `CCNc1ccccc1` reads -10.2% (inactive); that for `O=[N+]([O-])c1ccc2nc[nH]c2c1`, -6.11% (inactive).
Consider `O=C1CCC(=O)O1`, for which the “cytotoxicity (dead cells)” value was -9.65% (inactive).
For `CC/C=C1/OC(=O)c2ccccc21`, the “cytotoxicity (dead cells)” value is -18.6% (inactive).
The result for `CCc1ccccc1` reads 9.37% (inactive).

The values above are taken from PubChem BioAssay (NCATS).
